Pf growth 48h: P. falciparum growth inhibition at 48 hours (one generation); 310,000 tested, 5.9% active; P. falciparum luciferase growth in erythrocytes, 48 h; Potency, µM (series often up to 28.7 µM), for inactives: top-dose activity change, negative = inhibition, hits mostly inhibitors; active = well fitted inhibition curve with a large enough effect; inconclusive = small, poorly fitted or top-dose-only effect, or another doubt; inactive = no such curve, though single readings can be large or run the other way; also: potency is read from the fitted curve at half-maximal effect; % is scaled to controls: 0 for no effect and ±100 for the full control effect
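Growth was read as firefly luciferase luminescence after a 48 h, 37 C, 5% CO2 exposure of compounds to reporter-bearing P. falciparum cultures (0.1% parasitemia, 2% hematocrit final) in Albumax-supplemented RPMI 1640.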
Pf growth 96h: inhibits malaria parasite growth, 96 h; 320,000 tested, 6.9% active; P. falciparum luciferase reporter growth, 96 h; Potency, µM (titrated, usually from 28.7 µM), without a hit: top-dose activity change, negative = inhibition, usual class: inhibitors; active = well fitted inhibition curve with a large enough effect; inconclusive = small, poorly fitted or top-dose-only effect, or another doubt; inactive = no such curve, though single readings can be large or run the other way; also: potency is read from the fitted curve at half-maximal effect; % is scaled to controls: 0 for no effect and ±100 for the full control effect
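Infected RBCs, 2% Hct / 0.05% parasitemia final; luciferase-reporter P. falciparum; cpd 96 h, 37 C, 5% CO2; luciferase detection reagent; luminescence.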
SARS PLP yeast: blocks SARS-CoV papain-like protease in a yeast assay; S. cerevisiae expressing SARS-CoV PLpro, growth rescue; Potency, µM (doses to about 32.9 µM), without a hit: at the top dose activity, positive = growth rescue, actives largely listed as activators; 330,000 tested, 0.19% active; AID 485353; also: potency is read from the fitted curve at half-maximal effect; 0% is about no effect; nearly all actives have a fitted effect of over 55% in size
Shiga inhibitor: inhibitors of Shiga toxin in Vero cells. AID 2315. 290,000 tested, 9.2% active. inhibition, % at 38.7 µM. Vero cells, Shiga toxin protein synthesis inhibition reporter; in the data active = inhibition mostly above about 28%, no sharp cut-off; inactive = mostly below about 43%; also: 0% is about no effect
Cycloheximide cs: counter-screen for Shiga toxin inhibitors: cycloheximide protein synthesis inhibition; cell reporter, cycloheximide protein synthesis inhibition counterscreen; max response, %; 300,000 tested, 12% active; in the data active = max response mostly above about 13%, no sharp cut-off; inactive = mostly below about 14%; also: read at 38.3 µM for the half of the compounds with a filed dose; 0% is about no effect
NS1 inh: inhibitors of influenza NS1 protein function; Potency, µM (doses to about 46.1 µM), inactives show at the top dose activity, positive = more growth; 270,000 tested, 0.4% active; AID 2326; also: potency is read from the fitted curve at half-maximal effect; actives are rising curves; nearly all actives have a fitted effect of over 50% in size
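In this qHTS, NS1 from influenza A is expressed in budding yeast, where it slows growth. Cells are switched from glucose to 2% galactose medium (pH 6.0, -URA), treated with compound, and growth recovery is read at OD600.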
An asterisk follows results filed as active; i = inactive; ? = inconclusive; nt = not tested or not shown; [ ] = another dose, or the depositor's remark. This is a sample that favours compounds with a hit; in the whole collection about 21% have one here. Unless noted, calls follow the shape of the full dose curve.

SMILES | Pf growth 48h | Pf growth 96h | SARS PLP yeast | Shiga inhibitor | Cycloheximide cs | NS1 inh
CCNC(=O)Nc1ccc(OC)cc1OC | -19.1% | 33.9% | 0.5% | -3.2 | -4.2 | 1.7%
COc1ccc(-c2csc(N(C)C(=O)c3ccco3)n2)cc1 | 97.7% | -5.8% | -1.2% | nt | 36.9* | -12.1%
COc1ccc(NC(=O)CSc2nccn2-c2ccccc2)cc1 | 14.7% | 2.5% | -6.6% | 39.3 | 22.0* | -172.8%
COc1ccc(-c2nc(SC)n(C(=O)c3ccco3)n2)cc1 | 70.1% | -8.2% | ? | 59.4* | 32.7* | -8.6%
CCOC(=O)c1[nH]c(C)c(C(=O)OCc2ccccc2F)c1C | -14.7% | -26.2% | 5.8% | 24.5 | 11.7* | 11.1%
CSc1nnc(CCNS(=O)(=O)c2ccc(Br)cc2)n1C | 6.0% | 26.3% | 10.9% | -7.6 | -4.7 | 6.0%
Cc1cc(=O)oc2cc(OC(=O)CCCCCN3C(=O)c4ccccc4C3=O)ccc12 | -6.4% | 44.7% | 1.1% | 7.1 | -4.4 | -2.4%
CN(Cc1ccccc1)C(=O)c1cn(C)c2ccc(S(=O)(=O)N3CCCC3)cc2c1=O | -28.0% | ? | 0.5% | -0.5 | 15.4 | 3.8%
COc1ccc(OC(=O)c2cnn(-c3ccccc3)c2C)cc1 | 197.8% | nt | -20.9% | 132.7* | 44.9* | -159.6%
COc1ccccc1N/C(=N/c1nc(C)cc(C)n1)NC(C)=O | -19.7% | 18.8% | -3.9% | -9.5 | -0.6 | -4.4%
COC(=O)/C(C#N)=C\c1c(OC)[nH]c2ccccc12 | -10.3% | 30.8% | -0.1% | -3.4 | 0.9 | -1.7%
C/C(N)=C(/C#N)C(=O)CSc1nnc(Nc2cccc(C)c2C)s1 | ? | 17.3% | 2.4% | 39.9* | 21.9* | 4.2%
Cc1ccc2c(c1)S/C(=C\c1cccc[n+]1C)N2CCO | 3.29µM* | -8.7% | -1.7% | -3.9 | -1.7 | 3.7%
CCCCn1c(N)c(N(CC(C)C)C(=O)CSC(C)C(=O)Nc2cc(C)on2)c(=O)[nH]c1=O (configuration not stated) | ? | ? | -0.3% | nt | nt | nt
CC(C)C(=O)O/N=C(\N)c1ccc(Oc2ccc(Cl)cc2)c([N+](=O)[O-])c1 | 8.1% | 4.7% | -2.0% | 35.9* | 22.7* | 0.5%
CC(C)(C)C(=O)N1N=C(c2ccc(NS(C)(=O)=O)cc2)CC1c1cccs1 (configuration not stated) | ? | ? | -0.4% | -2.7 | 3.1 | nt
OCC1CCCCN1CC(O)COC(c1ccc(F)cc1)c1ccc(F)cc1 (configuration not stated) | 9.28µM* | ? | 1.2% | 1.5 | 8.4 | -3.4%
CCn1ccnc1CN(C)Cc1cn[nH]c1-c1ccc(OC)c(F)c1 | 17.3% | 6.9% | 2.5% | 27.0 | -2.5 | -3.8%
O=C(NCCCc1ccccc1)c1ccc(CS(=O)Cc2ccccc2Cl)o1 (configuration not stated) | -22.2% | 61.7% | -0.7% | -5.9 | -1.4 | -5.8%
CCOc1ncccc1C(=O)Nc1ccc(C)c(S(=O)(=O)N2CCCCCC2)c1 | 13.1µM* | ? | -4.1% | nt | nt | nt
COc1cc(OC)cc(C(=O)N[C@H](C(=O)NCc2cccs2)C(C)C)c1 | -21.9% | -11.9% | -0.2% | 22.2 | -0.5 | -5.5%
CCN(CC)C(=O)C1CCCN(c2ccc([N+](=O)[O-])cc2/C=N/NC(=O)c2ccc([N+](=O)[O-])cc2)C1 (configuration not stated) | ? | ? | -3.4% | -3.3 | -4.0 | 5.3%
Fc1ccccc1COc1cccc(/C=N/n2cnnc2)c1 | 26.6% | nt | -3.4% | 35.3 | -1.1 | -71.2%
COC(=O)CCN(c1ccccc1)S(=O)(=O)c1cc(-c2cc(C)no2)ccc1C | ? | 10.9% | -2.5% | 25.6 | 20.7 | -21.6%
COc1ccccc1/C=C1\SC(=S)N(CC(=O)Nc2nnc(C)s2)C1=O | 3.4% | 41.7% | 1.2% | -22.0 | -2.4 | nt
SMILES | Pf growth 48h | Pf growth 96h | SARS PLP yeast | Shiga inhibitor | Cycloheximide cs | NS1 inh
Cc1ccc(C(=O)NC2=NCCS2)cc1 | 105.6% | 157.9% | -2.0% | 85.1* | 33.7* | 2.0%
CCc1nnc(NC(=O)CN2CCN(Cc3ccc(C)cc3)CC2)s1 | -12.3% | 9.28µM* | 3.7% | -4.3 | -3.3 | 7.8%
CC(C)(CNC(=O)CCC1CCCC1)CNC(=O)CCC1CCCC1 | ? | 10.4µM* | -6.1% | -12.5 | 9.0 | -18.0%
N#Cc1c(N2CCCC(O)C2)nc(N)c2c(N)nc3c(c12)CC(=O)N3C12CC3CC(CC(C3)C1)C2 (configuration not stated) | ? | 0.208µM* | -2.8% | 15.9 | 4.1 | 28.1%
Cc1ccc(C(=O)C(C)Oc2cccc(NC(=O)c3ccco3)c2)cc1 (configuration not stated) | 2.94µM* | -1.6% | -54.8% | 2.0 | 9.5 | -43.7%
C/C(=N\NC(=O)c1cc(C)[nH]n1)c1cccs1 | i | 48.5% | -0.9% | 58.9* | 11.6 | nt
O=C(COC(=O)c1cnccn1)c1ccc(C2CCCCC2)cc1 | 26.4% | ? | -4.2% | 32.7 | -2.3 | -69.1%
CCn1c(=O)cc(SCC(=O)NCc2cccnc2)c2ccccc21 | 35.7% | 9.28µM* | -0.1% | -14.5 | 2.6 | 2.8%
Cc1nc2cc(Nc3nnc(-c4ccccc4)c4ccccc34)ccc2n1C | 43.3% | 63.8% | -2.3% | 44.8 | 45.1* | -10.2%
O=C1N(c2ccccc2C(F)(F)F)OC1(Cc1ccccc1)c1ccccc1 (configuration not stated) | 1.04µM* | ? | -2.3% | nt | nt | nt
O=C(CNCc1ccc(Cl)cc1)Nc1ccc2c(c1)OCCO2 | -8.7% | 32.2% | -3.8% | 27.9 | 19.5 | nt
O=[N+]([O-])c1cccc(S(=O)(=O)c2cccc([N+](=O)[O-])c2)c1 | -9.1% | ? | -0.1% | -3.9 | -3.9 | 4.2%
O=C(Cc1cccs1)NCCn1ccc2ccccc21 | -0.3% | 15.2% | 2.8% | 25.8 | 8.9 | -18.3%
CCN1CC(CN(C)Cc2nc(-c3ccc(C(F)(F)F)cc3)no2)CC1=O (configuration not stated) | 3.4% | 13.4% | -0.4% | -27.7 | -2.4 | -1.0%
CCC(=O)N/N=C/c1ccc(-c2ccc([N+](=O)[O-])cc2)o1 | -2.0% | 10.4µM* | -1.4% | -6.7 | 8.4 | -4.3%
COc1ccccc1C1(O)CCN(CCCn2c3ccccc3c3ccccc32)CC1 | nt | nt | nt | -28.4 | -17.4 | nt
CCCCN(C/C=C/c1ccccc1OC)Cc1ccccc1 | ? | 8.28µM* | -5.4% | 23.9 | 4.7 | 6.6%
O=C(N=C1SC2CS(=O)(=O)CC2N1CCc1ccccc1)C1CCCCC1 (configuration not stated) | -3.6% | -1.3% | 1.5% | -9.9 | -1.1 | -5.4%
CCn1c(SCC(=O)Nc2ccc3c(c2)OCCO3)nnc1-c1ccco1 | -1.1% | -23.4% | -0.7% | 6.2 | 2.2 | -5.3%
Cn1c(-c2ccccc2)cnc1NCc1cc2c(cc1[N+](=O)[O-])OCO2 | -1.1% | ? | 1.5% | 60.0* | 53.0* | 24.6%
CCSc1nnc(NC(=O)c2ccc(C)o2)s1 | 88.5% | nt | -12.1% | 33.4* | 26.7* | 22.0%
CCN1C(=O)C(CC(=O)N2CCN(C(c3ccccc3)c3ccccc3)CC2)N(CC)C1=O (configuration not stated) | 11.7µM* | ? | 0.9% | -9.0 | 0.4 | -19.6%
